The text below walks through data of PubChem BioAssay (NCATS).

The target of experiment [1] is Glutathione peroxidase 1 (Homo sapiens) (UniProt P07203). The experiment is described as follows: Primary qHTS Assay for Inhibitors of Recombinant Selenoprotein Glutathione Peroxidase 1 (GPX1) (AID 1845191). Further: nearly all actives have a fitted effect of over 65% in size. On activity, negative = inhibition: on the % scale 0 is the no-effect control and ±100 the full control effect. In a few lines: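 GR-coupled readout: NADPH consumption tracked by fluorescence, ex 340/em 450 nm, at t=0 and after 15 min at RT. Final mix 10 nM GPX1, 1 mM GSH, 0.5 mM CHP, 0.5 mM NADPH, 100 nM GR, 0.01% BSA, following 30 min enzyme–compound preincubation.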
A general note: qHTS replaces the single test concentration by a dilution series.

For experiment [2], the target named is Phospholipid hydroperoxide glutathione peroxidase GPX4 (Homo sapiens) (UniProt P36969). The experiment is described as follows: Primary qHTS Assay for Inhibitors of Recombinant Selenoprotein Glutathione Peroxidase 4 (GPX4) (AID 1845192). Further: nearly all actives have a fitted effect of over 65% in size. On activity change, negative = inhibition: on the % scale 0 is the no-effect control and ±100 the full control effect. In a few lines: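 Steps: GPX4 plus compound, 30 min RT; add GR/GSH/NADPH master mix; start with cumene hydroperoxide; read 340/450 nm fluorescence at 0 and 15 min. Finals were 200 nM GPX4, 1 mM GSH, 0.5 mM CHP, 0.5 mM NADPH, 100 nM GR.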

A short description of experiment [3]: qHTS drug screen for cell cycle checkpoint inhibitors in PARPi-resistant BRCA-mutant ovarian cancer cell lines. (AID 1963452; calls by dose curve). Particulars: PEO1/OlaR viability, CellTiter-Glo luminescence, 96 h; for Z-AUC: stronger effect = lower value. In a few lines:
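PEO1, PEO4 and PEO1/OlaR ovarian cancer cells, 600 per well, exposed 96 h at 37C to a dilution series. Viability read by CellTiter-Glo luminescence, normalized to DMSO and empty wells; activity summarized as Z-AUC.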

Experiment [4] addresses Luciferin 4-monooxygenase (Photinus pyralis) (UniProt P08659). The experiment is described as follows: Biochemical firefly luciferase enzyme assay for NPC (AID 624030). Further: nearly all actives have a fitted effect of over 70% in size.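 On activity change, negative = inhibition: purified P. pyralis luciferase at 10 nM with luciferin and ATP substrate; 0% = DMSO and -100% = full luciferase inhibition by PTC124 control.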 In a few lines: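 Purified P. pyralis luciferase at 10 nM in 50 mM Tris Acetate (final), luminescence read within 5 minutes of enzyme addition to compounds. Activity normalised to PTC124 versus DMSO; concentration-response curves classed by r2, magnitude and activity.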

Experiment [5] can be described thus: qHTS profiling for inhibitors of Plasmodium falciparum proliferation (AID 504749).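 On activity, negative = inhibition: 0% = DMSO vehicle and full inhibition = artemisinin control.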 On all read-outs here: nearly all actives have a fitted effect of over 60% in size. Particulars: P. falciparum in erythrocytes, SYBR Green DNA, 72 h; for activity, negative = inhibition: at 28.7 µM (top of the series). In a few lines:
(§1)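 Each compound contacts P. falciparum-infected red blood cells for 72 h at 37 C; lysis buffer (Tris, EDTA, saponin, Triton X, SYBR Green I) is added and fluorescence measured next morning; values normalized to controls.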

The next experiment deals with AA1029. The experiment is described as above. Particulars: P. falciparum in erythrocytes, SYBR Green DNA, 72 h; series mostly up to 28.7 µM. In a few lines:
as §1

Another experiment concerns ATS189. The experiment is described as above. Particulars: P. falciparum in erythrocytes, SYBR Green DNA, 72 h; series mostly up to 28.7 µM. In a few lines: as §1
The subject of another experiment is ATS95. Described as above. Particulars: P. falciparum in erythrocytes, SYBR Green DNA, 72 h; series mostly up to 28.7 µM. In a few lines: as §1
The test system of a further experiment is CP192. The description is as above. Particulars: P. falciparum in erythrocytes, SYBR Green DNA, 72 h; series mostly up to 28.7 µM. In a few lines:
as §1

A further experiment concerns CP238. The experiment is described as above. Particulars: P. falciparum in erythrocytes, SYBR Green DNA, 72 h; series mostly up to 28.7 µM. In a few lines:
as §1

Another experiment concerns CP286. Described as above. Particulars: P. falciparum in erythrocytes, SYBR Green DNA, 72 h; series mostly up to 28.7 µM. In a few lines:
as §1

In a further experiment the test system is CP291. The experiment is described as above. Particulars: P. falciparum in erythrocytes, SYBR Green DNA, 72 h; series mostly up to 28.7 µM. In a few lines: as §1
Another experiment has as its system DFO2036. Described as above. Particulars: P. falciparum in erythrocytes, SYBR Green DNA, 72 h; series mostly up to 28.7 µM. In a few lines: as §1
The next experiment relates to GB4. The description is as above. Particulars: P. falciparum in erythrocytes, SYBR Green DNA, 72 h; series mostly up to 28.7 µM. In a few lines: as §1
Where [6] appears, read: measured here: PEO1 parental Z-AUC.

Molecules are shown by their SMILES. Results filed as inconclusive are left out. The source made the active and inactive calls. Unless noted, the call rests on the fitted dose curve; in most records, active means well fitted inhibition curve with a large enough effect; inconclusive means small, poorly fitted or top-dose-only effect; inactive means flat fitted curve, though single readings scatter.
Potency means the concentration at half of the fitted maximal effect.

Sequence of Phospholipid hydroperoxide glutathione peroxidase GPX4 (Homo sapiens) (P36969 whole entry, looked up): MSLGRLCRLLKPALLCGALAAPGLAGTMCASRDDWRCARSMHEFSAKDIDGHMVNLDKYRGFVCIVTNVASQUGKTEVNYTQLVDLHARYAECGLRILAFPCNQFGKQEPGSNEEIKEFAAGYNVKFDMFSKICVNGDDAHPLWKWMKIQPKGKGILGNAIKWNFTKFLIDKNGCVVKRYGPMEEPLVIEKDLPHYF
Sequence of Luciferin 4-monooxygenase (Photinus pyralis) (P08659 whole entry, looked up): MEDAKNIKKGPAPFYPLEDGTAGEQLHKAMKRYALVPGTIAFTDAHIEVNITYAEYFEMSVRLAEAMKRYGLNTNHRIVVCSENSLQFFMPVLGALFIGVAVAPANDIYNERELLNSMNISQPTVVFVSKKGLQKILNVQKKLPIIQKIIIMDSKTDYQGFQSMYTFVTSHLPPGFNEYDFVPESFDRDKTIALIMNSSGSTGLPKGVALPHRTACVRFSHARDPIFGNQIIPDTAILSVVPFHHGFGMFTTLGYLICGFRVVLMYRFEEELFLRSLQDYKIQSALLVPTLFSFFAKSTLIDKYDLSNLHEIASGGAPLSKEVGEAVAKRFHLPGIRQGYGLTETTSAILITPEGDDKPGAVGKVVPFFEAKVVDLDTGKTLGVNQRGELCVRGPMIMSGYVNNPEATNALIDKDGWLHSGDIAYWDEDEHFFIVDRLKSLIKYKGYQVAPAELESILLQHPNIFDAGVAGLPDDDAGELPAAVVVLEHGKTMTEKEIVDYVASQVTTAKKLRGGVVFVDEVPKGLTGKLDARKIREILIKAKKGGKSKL
Sequence of Glutathione peroxidase 1 (Homo sapiens) (P07203 whole entry, looked up): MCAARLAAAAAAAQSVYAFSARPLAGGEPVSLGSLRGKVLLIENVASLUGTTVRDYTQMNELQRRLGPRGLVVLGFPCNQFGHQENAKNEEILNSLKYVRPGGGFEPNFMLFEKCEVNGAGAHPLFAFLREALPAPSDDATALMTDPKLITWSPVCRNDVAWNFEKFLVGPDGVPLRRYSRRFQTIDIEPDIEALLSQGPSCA

With `CC(C)NC(=O)C1CCC(n2c(NC(=O)c3ccc(F)cc3)nc3ccc(CN4CCC(C(C)(C)O)CC4)cc32)CC1` (stereo not given), the Potency result in experiment [1] and in experiment [2] was “inactive” each time. For the same compound, in experiment [3], the Potency was 8480 nM (active). In addition, the Z-AUC in experiment [3] (setting [6]) is -1.17; in [3] (measured here: PEO4 Z-AUC), -1.3.

For the compound `CCN1/C(=C/C=C/C=C/c2sc3ccccc3[n+]2CC)Sc2ccccc21`, the Potency in experiment [4] was 32200 nM (active); in experiment [1], 1430 nM (active); in experiment [2], 7940 nM (active); in [5] (parasite line A), 2820 nM (active); in experiment [5] (parasite line B) it was 3980 nM (active); in the experiment on AA1029, 3980 nM (active). Also, the Potency in the experiment on ATS189 was 4470 nM (active); in the experiment on ATS95, 5010 nM (active); in the experiment with CP192 it was 5360 nM (active); in the experiment on CP238, 3160 nM (active); in the experiment with CP286, 708 nM (active); with CP291 it was 13500 nM (active). The results for the Potency with DFO2036 and in the experiment with GB4 were 3550 nM (active) and 7570 nM (active), respectively.

In the case of `CO[C@H]1O[C@@H]2O[C@@]3(C)CC[C@H]4[C@H](C)CC[C@@H]([C@@H]1C)[C@@]24OO3`, the Potency entry in experiment [1] and in experiment [2] was “inactive” each time.

As to `OB1OCc2cc(F)ccc21`, the Potency entry in experiment [1] and in [2] was “inactive” in each case.

As for `CCCCC[C@@H](O)CC[C@H]1[C@@H]2Cc3cccc(OCC(=O)O)c3C[C@@H]2C[C@@H]1O`, the Potency entry in experiment [1] and in experiment [2] was “inactive” each time.

Turning to `CCCCCCCCCCCCCCCC(=O)OCC(O)C1OC(=O)C(O)=C1O` (stereo not given), the Potency result in experiment [4] and in [1] was “inactive” each time. For the same compound, in [2], the Potency was 7080 nM (active).

Take `CCCCC(CC)COC(=O)c1ccc(Nc2nc(Nc3ccc(C(=O)OCC(CC)CCCC)cc3)nc(Nc3ccc(C(=O)OCC(CC)CCCC)cc3)n2)cc1` (stereo not given): in experiment [2], the Potency result is “inactive”.

On to `CCc1cc2c(cc1CC)CC(NC[C@H](O)c1ccc(O)c3[nH]c(=O)ccc13)C2`, for which the Potency in [2] was 10000 nM (active).

With `CSCCNc1nc(SCCC(F)(F)F)nc2c1ncn2[C@@H]1O[C@H](COP(=O)(O)OP(=O)(O)C(Cl)(Cl)P(=O)(O)O)[C@@H](O)[C@H]1O`, the Potency result in [2] was “inactive”.

`O[C@@H]1[C@@H](O)[C@@H](O)OC[C@@H]1O`: the Potency result in [2] is “inactive”.

As for `CCCCC(CC)COc1ccc(-c2nc(-c3ccc(OC)cc3)nc(-c3ccc(OCC(CC)CCCC)cc3O)n2)c(O)c1` (stereo not given), in experiment [2], the activity change, negative = inhibition is -23.8% [at 4.52 µM] (inactive).

Consider `CC/C=C(\C(=O)N[C@H]1C(=O)N2C(C(=O)OCOC(=O)C(C)(C)C)=C(COC(N)=O)CS[C@H]12)c1csc(N)n1`, for which the Potency result in experiment [4] is “inactive”. In experiment [1], the Potency was 6260 nM (active).

Consider `CC(=O)O[C@@]12CO[C@@H]1C[C@H](O)[C@@]1(C)C(=O)[C@H](O)C3=C(C)[C@@H](OC(=O)C(O)[C@@H](NC(=O)OC(C)(C)C)c4ccccc4)C[C@@](O)([C@@H](OC(=O)c4ccccc4)[C@H]21)C3(C)C` (stereo not given in full), for which the Potency result in [4] and in experiment [1] was “inactive” in each case. Besides, the Potency was 31.6 nM (active) in [5] (parasite line A); 28.2 nM (active) in experiment [5] (parasite line B); 44.7 nM (active) in the experiment on AA1029; 35.5 nM (active) in the experiment on ATS189; 35.5 nM (active) in the experiment with ATS95; 26.9 nM (active) with CP192. Also, the Potency was 28.2 nM (active) in the experiment on CP238; 17.8 nM (active) with CP286; 37.9 nM (active) in the experiment with CP291; 22.4 nM (active) with DFO2036; 30.1 nM (active) with GB4.

Take `COc1cc2c(cc1OC)[C@H]1C[C@@H](OC(=O)[C@@H](N)C(C)C)[C@H](CC(C)C)CN1CC2`: the Potency result in [2] is “inactive”.

With `N[C@@H](C(=O)N[C@@H]1C(=O)N2C(C(=O)O)=C(Cl)CC[C@H]12)c1ccccc1`, the Potency entry in experiment [1] and in [2] was “inactive” throughout.

On to `CC(C)(C)NC(=O)[C@@H]1C[C@@H]2CCCC[C@H]2CN1C[C@@H](O)[C@H](Cc1ccccc1)NC(=O)[C@H](CC(N)=O)NC(=O)c1ccc2ccccc2n1`, for which the Potency result in experiment [2] was “inactive”.

On to `CC(C)(O)C1CCC(Nc2ccc3ncc(-c4cccc(C(F)(F)F)c4)n3n2)CC1` (stereo not given), for which the Potency entry in [1] is “inactive”. The Potency in experiment [3] was 5490 nM (active). The Z-AUC in [3] (setting [6]) is -1.03; in experiment [3] (measured here: PEO4 Z-AUC) it was -1.21.

As for `CC(OC(=O)OC1CCCCC1)OC(=O)C1=C(CSc2nnnn2CCN(C)C)CS[C@@H]2[C@H](NC(=O)Cc3csc(N)n3)C(=O)N12` (stereo not given in full), the Potency in [2] was 8910 nM (active).

In the case of `Cc1cc(CC(C)CC(C)(C)C)n(O)c(=O)c1` (stereo not given), the Potency result in experiment [4] and in experiment [1] was “inactive” each time. For the same compound, the Potency in experiment [5] (parasite line A) is 1780 nM (active); in experiment [5] (parasite line B), 1000 nM (active); with AA1029 it was 3160 nM (active); in the experiment on ATS189 it was 3160 nM (active); in the experiment with ATS95, 3160 nM (active); with CP192, 2390 nM (active). For the same compound, the Potency in the experiment with CP238 was 2510 nM (active); in the experiment with CP286, 2820 nM (active); with CP291, 1900 nM (active); in the experiment on DFO2036, 1780 nM (active); in the experiment with GB4, 1510 nM (active).

As to `CC(O)C(CO)NC(=O)C1CSSCC(NC(=O)C(N)Cc2ccccc2)C(=O)NC(Cc2ccccc2)C(=O)NC(Cc2c[nH]c3ccccc23)C(=O)NC(CCCCN)C(=O)NC(C(C)O)C(=O)N1` (stereo not given), the Potency in [2] is 12600 nM (active).

As for `Cc1cc2nc3c(=O)[nH]c(=O)nc-3n(C[C@@H](O)[C@@H](O)[C@@H](O)COP(=O)(O)O)c2cc1C`, in experiment [2], the Potency was 2550 nM (active).

Take `CCC(=O)O[C@@H](OP(=O)(CCCCc1ccccc1)CC(=O)N1C[C@H](C2CCCCC2)C[C@H]1C(=O)O)C(C)C` (stereo not given in full): the Potency entry (in [4]; in the experiment with AA1029; with ATS189; with ATS95; with CP192; in the experiment with CP238) was “inactive” each time. For the same compound, the Potency entry with CP286, in the experiment on CP291, in the experiment with DFO2036 and in the experiment on GB4 was “inactive” in each case. In addition, the activity, negative = inhibition in experiment [1] is 2.57% [at 9.52 µM] (inactive); in [5] (parasite line A), -6.06% (inactive); in experiment [5] (parasite line B), -3.37% (inactive).

In the case of `COc1cc([C@@H]2c3cc4c(cc3[C@@H](O[C@@H]3O[C@@H]5CO[C@@H](C)O[C@H]5[C@H](O)[C@H]3O)[C@H]3COC(=O)[C@H]23)OCO4)cc(OC)c1OP(=O)(O)O`, the Potency entry in experiment [4] and in experiment [1] was “inactive” throughout.

In the case of `CCCCC(C)(O)CC=C[C@H]1[C@H](O)CC(=O)[C@H]1CCCCCCC(=O)OC` (stereo not given in full), the Potency result in experiment [2] was “inactive”.

For the compound `C[C@@H](O)[C@H]1C(=O)N2C(C(=O)O)=C(S[C@@H]3CN[C@H](C(=O)Nc4cccc(C(=O)O)c4)C3)[C@H](C)[C@H]12`, the Potency result in experiment [2] is “inactive”.

In the case of `CCCCCCCCCCCCCCCC(=O)OC1CCCn2c1nc(C)c(CCN1CCC(c3noc4cc(F)ccc34)CC1)c2=O` (stereo not given), in experiment [2], the Potency result is “inactive”.
